Hits are enriched below; roughly 0.59% of the tested compounds scored in any of these assays.
AT treatment: qHTS Assay for Identifying a Potential Treatment of Ataxia-Telangiectasia; F2112 A-T fibroblasts, KAP-1 phosphorylation AlphaLISA; neocarzinostatin DNA damage 30 min before lysis; Potency, µM (doses to about 57.5 µM), for inactives: top-dose activation, hits mostly activators; 320,000 compounds, 0.19% hits; note: potency is the fitted concentration of half-maximal effect; % of control where 0% means no effect; nearly all actives have a fitted effect of over 45% in size
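ATM-like activity read as KAP-1 phosphorylation via AlphaLISA donor/acceptor antibody pairs after lysis and 6 hr at 25C. Cells were ATM-null patient fibroblasts (F2112, hTERT), dosed 60 min, then exposed to the DSB inducer NCS for 30 min.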
IL2 activator: qHTS of IL-2 Activators. AID 652025, 2013. 360,000 compounds, 0.065% hits. activation, % (series mostly up to about 46 µM). IL-2 activation reporter assay, cell-based qHTS; stimulated with anti-CD3/CD4/CD28 beads; in transgenic mouse T cells; in the data active = activation above about 50%; inconclusive = mostly about 30% to 49%; note: 0% is about no effect
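Using fluorescent plate cytometry, EGFP and DsRed are detected in transgenic mouse T cells stimulated 18 h at 37 degrees C with antibody-coated beads after 60 min compound pretreatment.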
PKM2 act: qHTS Assay for Activators of Human Muscle isoform 2 Pyruvate Kinase. Pyruvate kinase PKM (Homo sapiens), P14618. purified PKM2, Kinase-Glo ATP luminescence, activation; response scale: 0% is enzyme alone, no compound. Potency, µM (top dose mostly 57.5 µM), for the others: at the highest dose activation, most hits filed as activators. 260,000 compounds, 0.34% hits. AID 1631, 2009; note: potency is the fitted concentration of half-maximal effect; % is set by controls: 0 for no effect and ±100 for the full control effect; nearly all actives have a fitted effect of over 55% in size
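ATP formation by purified human PK-M2, quantified via coupled luciferase luminescence after 1 h at room temperature with 0.1 mM ADP and 0.5 mM PEP final.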
Rango-impB inh: qHTS Assay for Inhibitors of Rango (Ran-regulated importin-beta cargo) - Importin beta complex formation; Rango CFP/YFP FRET sensor + importin beta, 45 min; Importin subunit beta-1 (Homo sapiens), Q14974; Potency, µM (series often up to 92.2 µM), for the others: at the highest dose inhibition of complex formation; 340,000 compounds, 0.031% hits; AID 540263, 2011; calls by dose curve;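 note: potency is the fitted concentration of half-maximal effect; 0% = DMSO wells and 100% = buffer wells lacking importin beta; nearly all actives have a fitted effect of over 15% in size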
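Inhibition scored from the CFP 486 nm/YFP 530 nm FRET ratio 45 min after adding 0.125 microM importin beta to 50 nM Rango biosensor preincubated 5 min with compound (room temperature, PBS with DTT, Tween-20, BSA). No-importin wells as positive control.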
Rango dissoc inh: qHTS Assay for Inhibitors of RanGTP induced Rango (Ran-regulated importin-beta cargo) - Importin beta complex dissociation; Biochemical FRET Rango-importin beta, RanGTP-induced dissociation; Potency, µM (series often up to 46.1 µM), for the others: at the highest dose activity change, negative = inhibition; 340,000 compounds, 0.071% hits; AID 540253, 2011; calls by dose curve; note: potency is the fitted concentration of half-maximal effect; % of control where 0% means no effect; nearly all actives have a fitted effect of over 45% in size
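FRET read at 45 min, room temperature: inhibitors block the CFP/YFP signal rise when RanGTP (0.6 uM Ran, 2 mM GTP, 0.2 uM RCC1) frees Rango (0.1 uM) from importin beta (0.25 uM). Pre-read after 5 min compound exposure flags interference.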
HeLa viability: Secondary assay for Activators of Human Pyruvate Kinase M2 isoform - Cell Titer Glo cytotoxicity assay. activity change, negative = cytotoxicity, % at 57.5 µM. HeLa viability, CellTiter-Glo ATP luminescence, 24 h. shares compounds with PKM2 act. 230 tested, under 10 active; note: % of control where 0% means no effect
* hit, by the source's call. Unless noted, calls come from the whole dose curve; as a rule, active = well fitted curve in the direction sought with a large enough effect; inconclusive = small, poorly fitted or top-dose-only effect, or another doubt; inactive = no such curve, though single readings can be large; an effect the other way counts as inactive or inconclusive.

`Cn1ccc2cc(S(=O)(=O)N3CCN(S(=O)(=O)c4c(F)cccc4F)CC3)ccc21` gave HeLa viability -4.
Screening O=S(=O)(c1ccc(F)cc1)N1CCN(S(=O)(=O)c2ccc3c(c2)OCCO3)CC1 returned AT treatment 1%, IL2 activator 0, Rango-impB inh -1%, Rango dissoc inh -19% and HeLa viability 10.
For COc1ccc(CCC(=O)N2CCN(S(=O)(=O)c3ccc4ccccc4c3)CC2)cc1 the results were AT treatment -3%, IL2 activator 0, PKM2 act 0.79µM*, Rango-impB inh 5%, Rango dissoc inh -17% and HeLa viability -9.
For COC(=O)c1ccc(C(NC(=O)OCc2ccccc2)/C(F)=C/[C@@H](C)C(=O)NCCc2c[nH]c3ccc(OC)cc23)cc1 (stereo partly specified) the results were PKM2 act 0%.
For O=C1CN(S(=O)(=O)c2ccc3c(c2)OCCO3)CCN1S(=O)(=O)c1c(F)cccc1F the results were HeLa viability -13.
For N#Cc1ccc(S(=O)(=O)N2CCN(S(=O)(=O)c3ccc4c(c3)OCCO4)CC2)cc1 the results were HeLa viability -12.
Screening COc1cc2c(C(=O)NCc3ccc(C)o3)cn(CC(C)C)c(=O)c2cc1OC returned AT treatment 3%, IL2 activator 0, PKM2 act 14µM*, Rango-impB inh -2%, Rango dissoc inh -4% and HeLa viability 2.
CCCc1cc(F)c(S(=O)(=O)N2CCN(S(=O)(=O)c3ccc4c(c3)OCCO4)CC2)cc1F was read as HeLa viability -1.
O=C(CN1C(=O)NC2(CCCC2)C1=O)Nc1nc2c(F)cc(F)cc2s1 was read as AT treatment 3%, IL2 activator 1, Rango-impB inh 6% and Rango dissoc inh -9%.
Cc1ccc(NS(=O)(=O)c2cc3c4c(cccc4c2)C(=O)NC3=O)cc1C was read as AT treatment -3%, IL2 activator -1, PKM2 act 4µM*, Rango-impB inh 0%, Rango dissoc inh inconclusive and HeLa viability inconclusive.
For Cn1c2cc(C=O)sc2c2cnn(Cc3ccccc3F)c(=O)c21 the results were HeLa viability -11.
Cc1ccc(S(=O)(=O)N2C[C@]3(O)C[C@@H]4C(=O)N(c5ccccc5)C(=O)[C@@H]4C[C@]3(OC(=O)NC3CCCC3)C2)cc1 was read as IL2 activator -1.
CCOCCCNC(=O)CN1C(=O)/C(=C/c2ccccc2)Sc2ccccc21 was read as AT treatment 11%, IL2 activator 0, PKM2 act -5%, Rango-impB inh inconclusive and Rango dissoc inh -14%.
Screening O=S(=O)(c1ccc2c(c1)OCCO2)N1CCN(S(=O)(=O)c2c(F)cccc2F)CC1 returned HeLa viability inconclusive.
Screening c1ccc(-c2nn3c(Cn4cnc5ccccc54)nnc3s2)cc1 returned AT treatment 0%, IL2 activator -1, PKM2 act 3.2µM*, Rango-impB inh 0%, Rango dissoc inh -6% and HeLa viability 2.
For Fc1ccccc1Cn1nnc2c(-n3ccnc3)ncnc21 the results were AT treatment 2%, IL2 activator -3, PKM2 act 1.1µM*, Rango-impB inh 2%, Rango dissoc inh -10% and HeLa viability 0.
